Screening data: PubChem, National Center for Advancing Translational Sciences (NCATS)
In the library only some 12% were active in any assay of this set; here they are far more common.
AmpC no deterg = AmpC beta-lactamase inhibition without detergent | P00811 | AmpC nitrocefin hydrolysis, absorbance 480 nm, 0.0001% Triton | Potency, µM (top dose mostly 57.1 µM), for inactives: top-dose activity change, negative = inhibition, hits mostly inhibitors | 0.52% of 330,000 active;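 also: plate controls were no compound for no effect and no enzyme for full effect; nearly all actives have a fitted effect of over 20% in size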
Target sequence (P00811 whole entry, looked up): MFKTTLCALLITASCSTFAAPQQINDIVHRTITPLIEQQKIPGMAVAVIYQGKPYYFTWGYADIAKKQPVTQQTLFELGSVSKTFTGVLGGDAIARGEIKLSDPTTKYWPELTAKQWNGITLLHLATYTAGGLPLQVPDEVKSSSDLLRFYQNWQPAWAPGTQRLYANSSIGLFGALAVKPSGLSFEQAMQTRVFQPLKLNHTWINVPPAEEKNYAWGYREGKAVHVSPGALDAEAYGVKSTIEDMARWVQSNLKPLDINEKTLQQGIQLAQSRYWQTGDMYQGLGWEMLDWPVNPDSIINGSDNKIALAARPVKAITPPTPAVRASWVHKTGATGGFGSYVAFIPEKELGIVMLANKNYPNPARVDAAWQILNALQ
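20 mM phosphate pH 7.0 + 0.01% (detergent screen) or 0.0001% Triton X-100; 5.3 nM AmpC reagent; cpd preinc 15 min RT; nitrocefin (800 uM stock) to start; A480 q20 s × 4 min; Activity was normalised to no-enzyme and no-compound control wells.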
AmpC inh detg = inhibitors of E. coli AmpC beta-lactamase with detergent; P00811; AmpC hydrolysis of nitrocefin, absorbance 480 nm, 0.01% Triton; Potency, µM (titrated, usually from 114 µM), inactives show top-dose activity change, negative = inhibition, usual class: inhibitors; 0.041% of 370,000 active; AID 485294;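 also: 0% = no-compound wells and -100% = no-enzyme wells; nearly all actives have a fitted effect of over 25% in size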
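20 mM phosphate pH 7.0 + 0.01% (detergent screen) or 0.0001% Triton X-100; 5.3 nM AmpC reagent; cpd preinc 15 min RT; nitrocefin (800 uM stock) to start; A480 q20 s × 4 min; Activity was normalised to no-enzyme and no-compound control wells.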
Pf growth 48h = P. falciparum growth inhibition at 48 hours (one generation); P. falciparum luciferase growth in erythrocytes, 48 h; Potency, µM (doses to about 28.7 µM), without a hit: at the top dose activity change, negative = inhibition, most hits filed as inhibitors; 5.9% of 310,000 active; AID 504832; also: % is scaled to controls: 0 for no effect and ±100 for the full control effect
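In quantitative HTS format, infected erythrocytes bearing luciferase-reporter parasites were treated for a single generation at 37 C. Luminescence after adding detection reagent served as the growth measure.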
SARS PLP yeast = blocks SARS-CoV papain-like protease in a yeast assay | S. cerevisiae expressing SARS-CoV PLpro, growth rescue | Potency, µM (top dose mostly 32.9 µM), inactives show at the top dose activity, positive = growth rescue, most hits filed as activators | 0.19% of 330,000 active; calls by dose curve; also: 0% is about no effect; nearly all actives have a fitted effect of over 55% in size
Pf growth 96h = P. falciparum growth inhibition at 96 hour, primary screen for plastid delayed-death inhibitors. AID 504834. P. falciparum luciferase reporter growth, 96 h. 6.9% of 320,000 active. Potency, µM (doses to about 28.7 µM), for inactives: at the highest dose activity change, negative = inhibition, hits mostly inhibitors; also: % is scaled to controls: 0 for no effect and ±100 for the full control effect
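Parasite growth measured via integrated firefly luciferase reporter in P. falciparum. Infected erythrocytes at 2% hematocrit, 0.05% parasitemia final were treated 96 hours at 37 C under 5% CO2, and luminescence was read.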
Sm TGR block = blocks Schistosoma mansoni thioredoxin glutathione reductase | Q962Y6 | purified TGR, DTNB reduction, TNB absorbance 405 nm | Potency, µM (series often up to 114 µM), inactives show at the top dose activity change, negative = inhibition, hits mostly inhibitors | 3% of 360,000 active | AID 485364; also: % is scaled to controls: 0 for no effect and ±100 for the full control effect; nearly all actives have a fitted effect of over 60% in size
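Kinetic colorimetric format: TGR-catalysed, NADPH-driven DTNB reduction monitored via TNB absorbance. Enzyme dispensed at 20 nM; compound exposure 15 min at room temperature before reaction start.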
* = called active by the depositor; ? = inconclusive; . = not tested or not shown; [ ] = dose if it differs, or a comment. Unless noted, calls follow the shape of the dose curve; as a rule, active = well fitted curve in the direction sought with a large enough effect; inconclusive = small, poorly fitted or top-dose-only effect, or another doubt; inactive = no such curve, though single readings can be large; an effect the other way counts as inactive or inconclusive. Potency is read from the fitted curve at half-maximal effect.

SMILES | AmpC no deterg | AmpC inh detg | Pf growth 48h | SARS PLP yeast | Pf growth 96h | Sm TGR block
O=[N+]([O-])c1ccccc1CCl | -14% | -3% | 32% | -13% | 89% | 40µM*
CC(=O)c1ccc(NC(=O)Nc2ccc(S(=O)(=O)N3CCCC3)cc2)cc1 | 14µM* | -6% | ? | 2% | ? | -15%
O=C(CNc1ccc(C(F)(F)F)cc1[N+](=O)[O-])OCC(=O)c1ccccc1 | -9% | 0% | . | -5% | 3% | 2%
O=C1N=c2ccc(Br)cc2=C1c1sc(=S)n(NS(=O)(=O)c2ccccc2)c1O | -58% | 3% | -14% | 0% | -16% | 11µM*
N#C/C(=C\c1c(Cl)cccc1Cl)c1nn(-c2ccccc2)c(-n2cccc2)c1C#N | -37% | 8% | ? | 2% | ? | -2%
COC(=O)C1=C(c2ccc(F)cc2OCc2ccccc2)C[C@@H]2CC[C@H]1N2C(=O)NCCOc1ccccc1Cl | 1% | -7% | 2.6µM* | 5% | ? | -15%
COc1ccc(CC(=O)NNS(=O)(=O)c2ccccc2[N+](=O)[O-])cc1 | -24% | -2% | 24% | 1% | 4.7µM* | -1%
Cc1cc(CC(=O)O)c(C)n1-c1ccc(Cl)cc1 | . | . | ? | . | 11µM* | .
CCC/C(O)=C1\C(=O)CC(c2ccccc2)CC1=NCCc1c(C)[nH]c2ccc(C)cc12 (configuration not stated) | -8% | -2% | 1.9µM* | -1% | ? | 3%
Cc1cc2c3c(c1)C1(C(=O)N3C(C)(C)CC2C)C(C#N)=C(N)Oc2n[nH]c(C)c21 (configuration not stated) | 4% | -5% | 12µM* | -4% | . | -7%
CC(C)OC(=O)c1c(N)n(CC2CCCO2)c2nc3ccccc3nc12 (configuration not stated) | 0% | ? | ? | 0% | 49% | 3%
COc1ccc(C(=O)N2CCN(Cc3ccc4c(c3)OCO4)CC2)cc1OC | 25% | 5% | -4% | 8% | 9.3µM* | 11%
COc1ccc(S(=O)(=O)CCC(=O)N2CCN(c3ccc(C(C)=O)cc3)CC2)cc1 | 6% | -3% | -11% | 21% | 8.3µM* | -10%
CCN(CC)C(=O)c1c(C)[nH]c(=S)c(C#N)c1-c1ccco1 | 38% | 6% | -15% | -1% | -30% | 14µM*
CN(C)c1nc(-c2ccccc2)[n+](C)s1 | -12% | -3% | 12µM* | -1% | 23% | -4%
O=C(CSc1nnc(NC(=O)C2CC2)s1)Nc1cccc(F)c1 | -5% | 0% | -4% | 13% | 2.9µM* | 4%
COc1ccc(S(=O)(=O)c2cn(Cc3ccccc3)c3cc(N4CCCC4)c(F)cc3c2=O)cc1 | . | 19% | . | . | . | 1%
COCCCNS(=O)(=O)c1cc(-c2onc(C)c2C)ccc1OC | . | 0% | . | . | . | -3%
O=[N+]([O-])c1cc(S(=O)(=O)/N=C(/c2ccccc2)N2CCOCC2)ccc1Cl | 10% | 3% | 6% | 1% | 0% | 45µM*
COC(=O)c1cc2sc(Cl)cc2n1Cc1nc(-c2ccc(OC)cc2)oc1C | . | 19% | . | . | . | 0%
COCCNc1oc(-c2ccccc2)nc1S(=O)(=O)c1ccc(Br)cc1 | . | 5% | . | . | . | 7%
COC(=O)C1=C(c2cccc(OCc3ccccc3)c2)C[C@@H]2CC[C@H]1N2C(=O)NCc1ccc(N(C)C)cc1 | 2% | -2% | 8.3µM* | 4% | ? | -5%
COC(=O)C1=C(c2ccc(OCc3ccccc3)cc2)C[C@@H]2CC[C@H]1N2C(=O)NCCN1CCOCC1 | 201% | . | . | -2% | . | .
COc1ccc(OCC(=O)N/N=C/c2cccn2-c2cccc(C(=O)O)c2)cc1 | -7% | -25% | 33% | -1% | 11% | -20%
O=C(Nc1nc2n(n1)C(c1ccc(F)cc1)C=C(c1ccc(Cl)cc1)N2)c1ccc([N+](=O)[O-])cc1 (configuration not stated) | . | -4% | . | . | . | 1%
SMILES | AmpC no deterg | AmpC inh detg | Pf growth 48h | SARS PLP yeast | Pf growth 96h | Sm TGR block
Cc1cc(=O)[nH]c(N/N=C/c2ccc(Cl)c([N+](=O)[O-])c2)n1 | -24% | -2% | 2.3µM* | 0% | ? | -23%
CC(C)C(NC(=O)Cc1ccccc1[N+](=O)[O-])C(C)C | -16% | -5% | -3% | 12% | 12µM* | -2%
CC(=O)Nc1ccc(S(=O)(=O)N(C)CC(=O)OCC(=O)N(C)C2CCS(=O)(=O)C2)cc1 (configuration not stated) | 1% | 0% | 0% | ? | ? | -3%
Cc1cc(NC(=O)CCC(=O)N(CC(=O)NC2CCCC2)c2ccc(F)c(Cl)c2)no1 | 41% | -10% | ? | 1% | 15% | -11%
O=C(COc1ccccc1-c1ccccc1)N/N=C/c1ccncc1 | 33% | 2% | ? | -6% | ? | 2%
COCCn1cnnc1SCC(=O)Nc1ccccc1C(=O)Nc1ccc2c(c1)OCO2 | -8% | 7% | 14% | 9% | 3% | 5%
Cc1cccc(COc2ccccc2C(=O)N(C)CC(=O)Nc2cccc(F)c2)c1 | -12% | -11% | ? | 2% | 4.1µM* | -4%
Cc1ccc(NCc2ccccc2-c2nnc(-c3ccccc3Cl)o2)c(C)c1 | . | -1% | . | . | . | -3%
Cc1c(C(=O)c2ccc(F)cc2F)c2ccccn2c1CCC#N | -20% | -2% | -13% | -5% | -9% | 35µM*
CC1=NN(Cc2cc(C(C)(C)C)c(O)c(C(C)(C)C)c2)C(=O)C1 | 3% | -10% | -17% | 5% | 1% | 11%
CSC[C@H](NC(=O)COc1cc2c(c3oc(=O)c(C)c(C)c13)CCC(C)(C)O2)C(=O)O | -14% | -5% | -18% | 1% | -8% | -23%
Cc1cccc(-c2nc(CS(=O)CC(=O)NCC3CCCO3)c(C)o2)c1 (configuration not stated) | 0% | ? | 7% | ? | ? | 28µM*
Brc1ccc(-c2nnc3ccc(N4CCN(c5ccccc5)CC4)nn23)cc1 | -5% | -3% | ? | 0% | 12µM* | 0%
COc1cc(C2CC(=O)N3CN(c4ccccc4C)CSC3=C2C#N)cc(OC)c1OC (configuration not stated) | 29% | -6% | ? | ? | ? | ?
O=C(Nc1ccc(F)c(Cl)c1)N1CC=C(c2c[nH]c3ccccc23)CC1 | . | 7% | . | . | . | -5%
CCOC(=O)c1ccc(Oc2cc(C)nc(SC)n2)cc1 | 2% | -8% | 18% | -11% | . | -7%
COc1ccc(Nc2nc(Cl)nc(N3CCN(c4ccc(OC)cc4)CC3)n2)cc1 | -15% | 8% | ? | 1% | 12µM* | 4%
